This is a sample that favours compounds with a hit; in the whole collection about 1.7% have one here.
eIF4H inh: inhibitors of RNA binding by human eIF4H | 290,000 tested, 0.94% active | Q15056 | inhibition, % at 35 µM | eIF4H fluorescence polarization binding assay;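 further: calls also rest on retests at 20 µM and on dose response follow-up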
eIF4E-4G inh: inhibitors of eIF4E and eIF4G interaction in translation initiation. AID 782. P63073+Q04637. 220,000 tested, 0.37% active. TR-FRET eIF4E-eIF4GI(517-606) binding, 2 h. inhibition, % at 21.7 µM;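 active means inhibition above about 30%, limit read from the data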;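 further: 0% = full FRET control wells and 100% = background wells lacking eIF4GI fragment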
EBV gp42 inh: blocks Epstein-Barr virus glycoprotein 42 binding; Q1HVG2; Fluorescence polarization binding assay, mP read-out; inhibition, % (tested at 21.74 µM); 220,000 tested, 0.42% active; AID 1085; in the data active means inhibition above about 50%
PABP FP inh: blocks human PABP binding to poly(A) RNA; P11940; fluorescence polarization; calls only at 35 µM; 290,000 tested, 1% active;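 further: calls also rest on retests at 20 µM and on dose response follow-up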
MLLE-PAM2 inh: inhibitors of microRNA-mediated deadenylation, human PABP1 MLLE binding; P11940; GST-MLLE / FITC-PAM2 fluorescence polarization; inhibition, % at 20 µM; 360,000 tested, 0.36% active; AID 588489; in the data active means inhibition above about 35%, passing the limit was not always enough;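 further: plate controls were DMSO wells with GST-MLLE for no effect and wells lacking GST-MLLE protein for full effect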
* = called active by the depositor; i = inactive; ? = inconclusive; · = no result given; + = active, no number; [ ] = remark or other dose. Unless noted, how the calls were made is not given here.

SMILES	eIF4H inh	eIF4E-4G inh	EBV gp42 inh	PABP FP inh	MLLE-PAM2 inh
Cc1nnc(NC(=O)C2c3ccccc3Oc3ccccc32)s1	3.1	0.9	-18.1	i	37.6*
Cc1cc(C(=O)CSc2nnc(-c3ccco3)o2)c(C)n1Cc1ccco1	65.0*	3.0	-12.9	+	-44.1
COC(=O)C1=C(C)NC(=O)C1(NS(=O)(=O)c1ccc(C)cc1)C(F)(F)F (configuration not stated)	58.9	0.9	-2.5	+	10.8
O=[N+]([O-])c1cccc(C(=S)N2CCN(c3ccccc3)CC2)c1	8.9	12.0	4.8	i	62.8*
COC(=O)/N=C/c1c(NCc2ccccc2)nc2c(C)cccn2c1=O	-5.4	1.6	-10.7	i	4.7
S=C1NC[C@H](CC2CCCCC2)N1CCCCC1CCCCC1	-4.1	30.7*	-8.0	i	-14.0
Cc1ccc(-c2nc(N)s[n+]2-c2ccccc2)cc1	3.5	25.6	-23.4	i	40.2*
CCC(c1nnnn1Cc1ccc(F)cc1)N(CCCO)Cc1cc2cc3c(cc2[nH]c1=O)OCO3 (configuration not stated)	9.7	3.6	-19.3	i	45.3*
CCN=C1S/C(=C/c2ccc(-c3ccc(Cl)cc3C(=O)O)o2)C(=O)N1CC	30.2	·	·	i	-16.8
O=C(O)CN1C(=O)C2C3CC(C2C1=O)C1C(c2ccc(F)cc2)c2sc(=O)[nH]c2SC31 (configuration not stated)	7.5	-0.1	-9.2	i	39.0*
O=C(Nc1ccc(Cn2ccnc2)cc1)c1cccc(C(F)(F)F)c1	-4.5	·	·	i	6.2
O=c1c2ccccc2c(C=Nc2ccccc2O)c(O)n1-c1nccs1	115.6	0.3	27.6	+	-66.9
COCCn1c(SCc2nc3sc(C(=O)OC)c(C)c3c(=O)[nH]2)nc2ccccc21	53.2	-14.2	-48.0	i	-87.5
COc1ccc(N=C2S/C(=C\c3ccc(OCC(=O)O)cc3)C(=O)N2CCc2c[nH]c3ccccc23)cc1	88.6	20.2	84.4*	+	-10.8
CCN(CC)S(=O)(=O)c1cccc(-c2nnc(SCCOc3ccccc3)o2)c1	-2.6	5.8	0.0	i	-0.6
O=c1[nH]c(CN2CCc3ccccc3C2)nc2ccccc12	-1.8	-3.4	-1.8	i	40.7*
CN(Cc1cc(=O)[nH]c2ccccc12)C(=O)c1ccccc1	-8.1	10.8	-9.4	i	6.6
CCCOc1ccc(-c2nn(-c3ccccc3)cc2/C=C2\SC(=S)N(C3CCS(=O)(=O)C3)C2=O)cc1 (configuration not stated)	0.9	1.2	69.4*	i	34.7
Cc1ccccc1-n1nc2c(c1NC(=O)C1CC1)CS(=O)(=O)C2	·	·	·	·	7.7
O=C(/C=C/c1cccc([N+](=O)[O-])c1)N1CCN(c2ccccc2F)CC1	-7.5	-4.4	4.3	i	3.7
O=C(COc1ccccc1Cl)Nc1ccc2oc(=O)ccc2c1	-1.8	·	·	i	-3.8
O=S(=O)(NC(=S)NC1CCCCC1)c1cccs1	2.5	-3.5	-12.5	i	52.3*
O=C(O)c1ccc(-n2cccc2/C=C2/NC(=O)N(c3cccc(Cl)c3)C2=O)cc1	92.2	38.4*	33.4	i	-1.1
COc1cccc(N=C2NC(=O)/C(=C/c3cc([N+](=O)[O-])ccc3O)S2)c1	65.5	·	·	i	-59.1
Cc1nnc(NC(=O)CSc2nnc(-c3ccco3)n2C(C)C)s1	59.8	·	·	i	17.5
SMILES	eIF4H inh	eIF4E-4G inh	EBV gp42 inh	PABP FP inh	MLLE-PAM2 inh
CCN1C(=O)/C(=C\c2ccc(-c3ccc([N+](=O)[O-])cc3OC)o2)SC1=Nc1cccc(C(=O)O)c1	?	64.3*	81.2*	?	15.7
O=C(Nc1nnc(C2CC2)s1)C1CC(=O)N(c2ccc3c(c2)OCCO3)C1 (configuration not stated)	95.5*	24.6	7.4	+	-14.4
COCCCNC(=O)c1ccc2sc([C@@H]3O[C@H](CO)[C@H](O)[C@H](O)[C@H]3O)nc2c1	·	·	·	·	10.2
CCCCNc1ccc2c3c(cccc13)C(=O)N(CCCC)C2=O	?	-2.3	180.7*	?	i
C#CCOCCOCCOCCNc1nc(N2CCN(C(=O)[C@H]([C@@H](C)CC)n3cc([C@@H](N)CC(C)C)nn3)CC2)nc(N2CCN(C(=O)[C@H](CCCCN)n3cc([C@@H](N)CC(C)C)nn3)CC2)n1	55.4*	3.0	-10.9	+	·
Cc1cc2cc(CNS(=O)(=O)c3ccc4ccccc4c3)ccc2n1C	29.2	-16.6	-2.8	i	42.9*
Cc1cc(-n2c(=O)c(C#N)cc3c(=O)n4ccccc4nc32)no1	103.6*	-19.1	35.0	+	11.6
Cc1cc(C)c2cc3c(ccn3C3OC[C@H](O)[C@H](O)[C@H]3O)cc2n1 (some centres not stated)	32.9*	-17.7	94.1*	+	49.1*
Nc1c(NCc2ccccc2F)c(=O)[nH]c(=O)n1Cc1ccccc1	50.6*	-7.6	10.2	+	0.9
COC(=O)c1ccc2c(c1)NC(=O)C(N1CCCC1)S2 (configuration not stated)	43.5	-3.1	-13.9	i	-6.8
CC(=O)c1c2c3c(c(Br)ccc3n(C)c1=O)C(=O)c1ccccc1-2	·	·	·	·	59.1*
O=C(NC(=S)Nc1ccc(NC(=O)c2cccs2)cc1)c1cc2ccccc2o1	96.4*	-5.9	-6.0	+	18.1
O=C(NC(=S)NC1CCSC1=O)c1ccc([N+](=O)[O-])cc1 (configuration not stated)	1.0	·	·	i	47.7*
O=C1c2cccc3c([N+](=O)[O-])ccc(c23)C(=O)N1c1ccc(Cl)cn1	21.2	11.7	80.3*	i	61.6
Cc1cc(C)c(S(=O)(=O)N2CCC(C(=O)NCc3ccco3)CC2)c(C)c1	3.1	4.9	-11.5	i	3.2
CC(=O)c1cccc(-n2nnnc2SCC(=O)Nc2cc(C)on2)c1	1.1	·	·	i	-12.1
N=c1sccn1CC(=O)Nc1ccccc1Cc1ccccc1	5.0	-15.8	-7.8	i	11.8
O=c1cc(-c2ccccc2Cl)oc2c(NS(=O)(=O)c3ccccc3OC(F)(F)F)ccc(O)c12	-6.8	-0.2	-21.7	i	·
Cc1ccc(NC(=O)CN(C)CC(=O)Nc2ccccc2Oc2ccccc2)cc1	-0.6	2.7	-3.1	i	-4.8
CCN(CC)S(=O)(=O)c1cccc(-c2nnc(SCC(=O)c3cc(C)n(C)c3C)o2)c1	100.1	2.4	0.7	+	-132.3
CCN=C1S/C(=C\c2ccc(-c3cccc(C(=O)O)c3)o2)C(=O)N1CC	64.2*	3.2	-2.3	i	9.2
Cc1n(-c2ccccc2)c2ccc(Cl)cc2[n+]1CCO	0.6	1.6	-14.9	+	-92.5
CN1/C(=N\O)c2cccc3cccc1c23	6.9	29.9	3.9	i	22.3
Oc1ccc(-c2[nH]ncc2-c2cccc3cccnc23)c(O)c1	-4.5	92.2*	-9.4	i	-0.9
Cc1cc(-c2cc(-c3ccc(Cl)cc3)nc(N)c2C#N)co1	?	16.1	11.9	+	-14.3
COC(=O)c1cc(CNC(=O)c2sccc2-c2ccccc2)ccc1OC	-8.2	·	·	i	3.0
CC(C)Oc1ccc(NC(=O)CCC(=O)O)cc1	-4.8	0.9	78.3*	i	-6.0
CNc1cncc(-c2ccc(OC)c(OC)c2)n1	·	·	·	·	-10.1
CC(=O)c1c(C)nc(-c2ccc(Cl)cc2)nc1N	10.5	14.9	-13.7	i	9.0

Screens as filed in PubChem.
